These sequences were tested on RARb homodimer (NR concentration 270 nM) (assay: PBM binding z-score (relative to random genomic background probes); higher = stronger binding; sequences stand for … in GC…GCGATTGACAGCGTAGAATGAAGG).
Summary of the method: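 On custom Agilent 4×180K arrays, double-stranded probes with 34-nt variable regions carried direct-repeat seeds, single-nucleotide variants, half-site ablations or random human genomic background. Ligand-free nuclear receptor dimers were applied for 1 h, and binding was read with antibodies against each partner (one per run). Binding z-scores come from regression-normalized fluorescence, with the random background probes as reference.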

Row | Sequence | PBM binding z-score
1 | TCGAGTAGGTTACGGGGTCATTCAGGGATGAAGA | 3.99
2 | CCGACTGGGTCAAAGGTTACCATACTCAGTACGA | 3.42
3 | CGTCCAAGGTCAATGTTAGGTCAGTGAAAGCATT | 5.33
4 | CAACCTAGGTCACGAAAGGTCAAAGTCGAATGAC | 6.02
5 | CGTCAAAGTTCACCTAAGGTAACGTAAAGCACGC | 4.45
6 | CCAGACAGGTGAAAGGTCACTCAGTCTGGTACGC | 4.99
7 | TTACCAAGGTGACCTGAGGTCGTTGATCCAACTC | 3.13
8 | CTCGAAAGGTCAGTTGAGGTGAGTATACGGATAA | 4.91
9 | CGTCCAAGGTCAGAGAGGTCATTGAATGCCGAGT | 5.86
10 | TAGCCTAGGTTATGCGGGCCAGTATAGTGTCGGC | 0.219
11 | CCTACTGTGCCATTCAGAGGTCATTGATCATATG | 4.39
12 | CAAACTAGGTCAAAGGTCAAAGTAGAGCCAACCA | 5.2
13 | CCGAGTAGGTTACGTGGGGGCATTCAGTGCGAAT | 2.1
14 | TTACCAAGGTCAGCTGAGGTCGTTGATCCAACTC | 4.61
15 | AGTCAAAATTCACTAGGTAACGTAAGATTCAGCT | 0.0175
16 | GCATATAGGTAATTCAAGGTGAAAGTCCGATTGT | 0.847
17 | GATACAGGGTGAGCTAGAGGCCAGAGTATGGAAA | 0.626
18 | CCTAGCAGGCCAATCGGGGTCACTCAAGGCTTGA | 3.66
19 | ACTAGGTGGTCAGCTGAGGTCACACACAATTCGG | 4.47
20 | GCTTACGGGTCAAAGGTTAAAGCATGAATAGAAT | 3.36
21 | TCTAGTAGGTCACGGAGGTCACACACGACGGGTA | 4.79
22 | CCTACTGGGCCATTCAGAGGTTATTGATCATATG | 1.19

Reference: the supplement of paper PMC6555819
